Assay results: PubChem BioAssay (NCATS)
Inconclusive results are not listed. Entries that show only a call come without a potency. Values without a mark were called inactive. Active and inactive are the calls of the source. The call rests on the fitted dose curve; in most records, active means well fitted inhibition curve with a large enough effect; inconclusive means small, poorly fitted or top-dose-only effect; inactive means flat fitted curve, though single readings scatter. *1 amine or outer side, *2 acyl side, *3 side chain or, on linkers, in order; H or OH if unused. Where a SMILES comes first, the peptide text is derived from it. [ ]: non-standard residue; d: D form. X4 = CC(C)=CCc1cc(C(O)C(N[*:1])C(=O)[*:2])ccc1O

Experiments:
[1] = target: Calcium and integrin-binding protein 1 (Homo sapiens) (UniProt Q99828); assay: Primary qHTS for Identification of Calcium Integrin Binding Protein 1 (CIB1) Competitor (AID 1508620);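 further: GST tagged CIB1 binding a fluorescein labelled alphaIIb integrin peptide tracer; top concentration of the series differs between compounds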
Sequence of Calcium and integrin-binding protein 1 (Homo sapiens) (Q99828 whole entry, looked up): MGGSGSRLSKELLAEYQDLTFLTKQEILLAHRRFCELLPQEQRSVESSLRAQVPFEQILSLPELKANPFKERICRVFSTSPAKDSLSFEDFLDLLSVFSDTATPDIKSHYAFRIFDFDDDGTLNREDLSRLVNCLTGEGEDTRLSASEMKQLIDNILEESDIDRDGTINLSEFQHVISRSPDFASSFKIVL
How it was run: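 CIB1-GST (1 uM final) and compound incubated 15 min at room temperature before adding FITC-alphaIIb peptide tracer (100 nM final). Competition for binding read by fluorescence polarization (ex 480, em 540) after another 15 min at room temperature.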

[2] = Primary qHTS for inhibitors of nuclear receptor binding SET domain protein 2 (NSD2) in an isogenic RCH-ACV NSD2 p.E1099K mutant (9B) (AID 1645876); further: nearly all actives have a fitted effect of over 70% in size

CC(=O)O[C@@H]1[C@@H](O)[C@H](C)O[C@@H](O[C@H]2[C@@H]3C=CO[C@@H](O[C@@H]4O[C@H](CO)[C@@H](O)[C@H](O)[C@H]4O)[C@@H]3[C@@]3(CO)O[C@@H]23)[C@@H]1OC(=O)/C=C/c1ccccc1
Potency [1]: inactive | Potency [2]: inactive

COc1cc(O)cc(C)c1C(=O)O[C@H]1[C@@H](OC(C)=O)[C@H](n2ccc(=O)[nH]c2=O)O[C@@H]1CO
Potency [1]: inactive | Potency [2]: inactive

C=CC1(C)C=C2C(=O)OC(=O)C3=C(CCCC3(C)C)C2(O)CC1 (configuration not stated)
Potency [1]: inactive | Potency [2]: inactive

O=C1OCC(c2ccccc2)=C1Cc1ccccc1
Potency [1]: inactive | Potency [2]: inactive

COC(=O)C12C(=O)C(C)=C(O)C1(C)C(C)=CC1C3(CO)CCC(O)C(C)(C)C3CCC12C (configuration not stated)
Potency [1]: inactive | Potency [2]: inactive

CC(C)(O)CC(CO)NC(=O)CC(O)CC(=O)Cc1ccccc1 (configuration not stated)
Potency [1]: inactive | Potency [2]: inactive

C[C@@]12C[C@]3(O)O[C@H](O1)[C@]1(COC(=O)c4ccccc4)[C@H]3C[C@@]12O[C@@H]1O[C@H](CO)[C@@H](O)[C@H](O)[C@H]1O
Potency [1]: inactive | Potency [2]: inactive

CC(C)=CCc1cc(C(O)C2NC(=O)CNC(=O)C(Cc3c[nH]c4ccccc34)NC(=O)C3CCCN3C(=O)CNC(=O)C(C(C)C)NC(=O)CNC2=O)ccc1O (configuration not stated) (cyclo(G[X4]GVGPW); configuration not given here)
Potency [1]: inactive | activity change, negative = viability loss [2]: -11.5% [at 9.23 µM]

CC1=C(C(=O)O)/C(=C\CO[C@@H]2O[C@H](CO)[C@@H](O)[C@H](O)[C@H]2O)C(OC(=O)/C=C\c2ccc(O)cc2)C1 (some centres not stated)
Potency [1]: inactive | Potency [2]: inactive

CC1(C=O)CC[C@]2(C(=O)O[C@@H]3O[C@H](CO)[C@@H](O)[C@H](O)[C@H]3O)CC[C@]3(C)C(=CCC4[C@@]5(C)C[C@H](O)[C@H](O[C@@H]6OC[C@@H](O)[C@H](O)[C@H]6O)[C@@](C)(CO)C5CC[C@]43C)C2C1 (some centres not stated)
Potency [1]: inactive | outcome [2]: inactive [at 9.23 µM]

CC(C)c1cc(C(=O)N2CC[C@H](NC(=O)C3CC3)C2)n[nH]1
Potency [1]: inactive | Potency [2]: inactive

CC(=O)CCC1=C(C)C(O[C@@H]2O[C@H](CO)[C@@H](O)[C@H](O)[C@H]2O)C(O)CC1(C)C (some centres not stated)
Potency [1]: inactive | Potency [2]: inactive

C=C1CCC2C(C)(C(=O)OC)CCCC2(C)C1CCC(C)CC(=O)O (configuration not stated)
Potency [1]: inactive | Potency [2]: inactive

C=C(C(=O)OC)C1C(O)CC2(C)C(=O)CCC(O)(CO)C2C1O (configuration not stated)
Potency [1]: inactive | Potency [2]: inactive

CC1CCC2(OC1)OC1CC3C4CC=C5CC(O)CC(O[C@@H]6OC[C@@H](O)[C@H](O)[C@H]6O)C5(C)C4CCC3(C)C1(O)C2C (some centres not stated)
Potency [1]: inactive | Potency [2]: inactive

CC(=O)C=C=C1C(C)(C)CC(O[C@@H]2O[C@H](CO)[C@@H](O)[C@H](O)[C@H]2O)CC1(C)O (some centres not stated)
Potency [1]: inactive | Potency [2]: inactive

C[C@@H]1C(=O)O[C@H]2[C@@H](O)C34[C@H]5C[C@@H](C(C)(C)C)C36[C@@H](OC(=O)[C@@H]6O)O[C@@]4(C(=O)O5)[C@@]12O (some centres not stated)
Potency [1]: inactive | Potency [2]: inactive

CC1CC(=O)C2=C(CCC3(O)C(O)c4c(O)cccc4C(=O)C23O)C1 (configuration not stated)
Potency [1]: inactive | Potency [2]: inactive

CC1CCC2(OC1)OC1CC3C4CCC5C[C@@H](O[C@@H]6O[C@H](CO[C@@H]7OC[C@@H](O)[C@H](O)[C@H]7O)[C@H](O)[C@H](O)[C@H]6O)CC[C@]5(C)C4CC[C@]3(C)C1C2C (some centres not stated)
Potency [1]: inactive | Potency [2]: inactive

CC(C)O[C@@H]1O[C@H](CO)[C@@H](O)[C@H](O)[C@H]1O
Potency [1]: inactive | Potency [2]: inactive

CC(O)CCC1C(CO[C@@H]2O[C@H](CO)[C@@H](O)[C@H](O)[C@H]2O)CC(O)CC1(C)C (some centres not stated)
Potency [1]: inactive | Potency [2]: inactive

CC1=C(C(=O)OCc2ccccc2)C(c2ccc(-c3ccccc3)cc2)NC(=O)N1CCCCCC(=O)O (configuration not stated)
Potency [1]: inactive | Potency [2]: inactive

OC[C@H]1O[C@@H](OCCc2ccc(O)cc2)[C@H](O[C@@H]2OC[C@](O)(CO)[C@H]2O)[C@@H](O)[C@@H]1O
Potency [1]: inactive | Potency [2]: inactive

Cc1ccccc1CN1C2=NCCN2C(=O)C2=C1CCN(Cc1ccccc1)C2
Potency [1]: inactive | Potency [2]: inactive

COC(=O)C[C@H]1C(C)(C)[C@H](OC(=O)C(C)C)[C@@]2(O)C(=O)[C@]1(C)C1CC[C@]3(C)C(CC(=O)O[C@H]3c3ccoc3)[C@]13O[C@@H]32 (some centres not stated)
Potency [1]: inactive | Potency [2]: inactive

CC(=O)N1CCc2ccc(O)c(OC3OC(COC4OCC(O)(CO)C4O)C(O)C(O)C3O)c2C1Cc1ccc(O)cc1 (configuration not stated)
Potency [1]: inactive | Potency [2]: inactive
